Data published in PubChem BioAssay AID1463 (National Center for Advancing Translational Sciences (NCATS), 2008).
Several values for one entry are separate records, joined by “and”; a condition that tells them apart may be missing. Equal entries are not always repeated. The whole screen tested about 280,000 compounds, of which about 2,600 (0.93%) were called active. About 8% were inconclusive and are not listed. This is one part of a sample in which actives are shown more often than they occur. Values without a mark were called inactive. The call rests on the fitted dose curve; in most records, active means well fitted curve in the direction sought with a large enough effect; inconclusive means small, poorly fitted or top-dose-only effect; inactive means flat fitted curve, though single readings scatter.
On the % scale 0 is the no-effect control and ±100 the full control effect; potency means the concentration at half of the fitted maximal effect; tags describe the fitted curve by direction and shape or compound fluorescence and quenching.

Experiment: Counterscreen qHTS for Inhibitors of Tau Fibril Formation, Fluorescence Polarization; further: nearly all actives have a fitted effect of over 55% in size
Conditions: tau K18 P301L (four-repeat tau fragment) Alexa594 fluorescence, heparin fibrillization; series mostly up to 57.7 µM; activity change, negative = decrease: at the top concentration
Text: NIH Molecular Libraries Probe Production Network [MLPCN]
NIH Chemical Genomics Center [NCGC]
Assay Provider: Carlo Ballatore, University of Pennsylvania
The microtubule-associated protein tau is an abundant protein in the axons of neurons that stabilizes microtubules. With its ability to modulate microtubule dynamics, tau contributes directly or indirectly, to key structural and regulatory cellular functions. Particularly important is the influence tau exerts on axonal transport, which allows signaling molecules, trophic factors and other essential cellular constituents to travel along the axons. Under pathological conditions, tau becomes sequestered into insoluble aggregates called neurofibrillary tangles. This phenomenon is believed to have pathological consequences by promoting axonal transport deficits that ultimately lead to synaptic dysfunction and neuronal loss. To identify inhibitors of tau aggregation, a heparin-induced tau fibril formation assay was used that employed a recombinantly expressed fragment of tau, K18 (Q242-E372), bearing a P301L mutation (Gustke et al. 1994; Hong et al. 1998). […] Total fluorescence (555 nm excitation and 632 nm emission) was measured to identify fluorescent or absorbent compounds at this wavelength. Such compounds may be artifacts that interfere with the Alexa 594 Tau fluorescence polarization assay.
Gustke, N., B. Trinczek, et al. (1994). "Domains of tau protein and interactions with microtubules." Biochemistry 33(32): 9511-22.
Hong, M., V. Zhukareva, et al. (1998).
Li, W. and V. M. Lee (2006). "Characterization of two VQIXXK motifs for tau fibrillization in vitro." Biochemistry 45(51): 15692-701.
von Bergen, M., S. Barghorn, et al. (2001). "Mutations of tau protein in frontotemporal dementia promote aggregation of paired helical filaments by enhancing local beta-structure." J Biol Chem 276(51): 48165-74.
NCGC Assay Protocol Summary:
For screening, 2 uL/well human K18 P301L (15 uM unlabeled and 0.24 uM Alexa 594-labeled tau final concentrations) in reagent buffer (100 mM sodium acetate pH 7) was dispensed into black solid 1536-well plates (Grenier) using a solenoid-based dispenser. Following transfer of 23 nL compound or DMSO vehicle by a pin tool, 2 uL/well heparin (20 uM final concentration) in reagent buffer was added and the plate centrifuged 15 s at 1000 RPM. Plates were incubated 6 hr at 37 C and then 1 uL/well ThT (30 uM final concentration) was added. After a 1 hr ambient incubation, the plates were read by an Envision (Perkin Elmer) to monitor Alexa 594 FP (555 nm excitation and 632 nm emission).
Keywords: NIH Roadmap, MLPCN, MLI, MLSMR, NCGC, qHTS, tau, tauopathies, Alzheimer's disease, fibril, neurodegeneration, aggregation
For CC(C)(C)c1ccc(S(=O)(=O)Nc2ccc(O)c(Sc3nc4ccccc4s3)c2)cc1, the Potency was 8.91 µM [quencher] (active). With CN(C)C1C(=O)C(C(N)=O)=C(O)[C@@]2(O)C(=O)C3=C(O)c4c(O)cccc4[C@@](C)(O)C3C[C@@H]12 (stereo not given in full) the “activity change, negative = decrease” value was -12.5%. In the case of CCCCCCCCCCCCCC(=O)O[C@@H]1[C@@H](C)[C@@]2(O)[C@@H](C=C(CO)C[C@]3(O)C(=O)C(C)=C[C@@H]23)[C@@H]2C(C)(C)[C@]12OC(C)=O, the “activity change, negative = decrease” value is reported as -27.1%. In the case of c1ccc2sc(SNC3CCCCC3)nc2c1, the “activity change, negative = decrease” value is reported as -9.08%. For COc1ccccc1-c1[se]c2ccccc2c1I, the “activity change, negative = decrease” value was -17.3% [at 81.3 µM]. For CCCN(C/C=C/I)C1CCc2ccc(O)cc2C1 (stereo not given), the “activity change, negative = decrease” value was -15.9%. In the case of CO[C@@H]1C[C@@H](C[C@H]2CC[C@H](C)[C@@H]([C@@H](C)C(=O)O)O2)O[C@]2(O[C@](C)([C@H]3CC[C@@](C)(C4OC([C@H]5O[C@@](O)(CO)[C@H](C)C[C@@H]5C)C[C@@H]4C)O3)C[C@H]2C)[C@@H]1C (stereo not given in full), the “activity change, negative = decrease” value is reported as -6.37%. In the case of COC1CC(OC2CC[C@@]3(C=O)C4CC[C@]5(C)C(C6=CC(=O)OC6)CC[C@@]5(O)C4CC[C@]3(O)C2)OC(C)C1O (stereo not given in full), the “activity change, negative = decrease” value is reported as -4%. In the case of CC(=O)c1c(O)c(C)c(O)c(Cc2c(O)c3c(c(C(=O)/C=C/c4ccccc4)c2O)OC(C)(C)C=C3)c1O, the Potency is reported as 15.8 µM [quencher] (active) and 12.6 µM [quencher] (active). In the case of CN(C)[C@@H]1C(=O)C(C(N)=O)=C(O)[C@@]2(O)C(=O)C3=C(O)c4c(O)cccc4[C@@](C)(O)C3CC12 (stereo not given in full), the “activity change, negative = decrease” value is reported as -4.87%. In the case of CC[C@@H]1CN2CC[C@@H]1C[C@H]2[C@H](O)c1ccnc2ccc(OC)cc12, the “activity change, negative = decrease” value is reported as -4.73%. For N#CC(C#N)=Cc1cc(O)c(O)c([N+](=O)[O-])c1, the “activity change, negative = decrease” value was -26.8%. In the case of C=CCN1CCC2(C)c3cc(O)ccc3CC1[C@@H]2C (stereo not given in full), the “activity change, negative = decrease” value is reported as 10.3%. In the case of O=C(OCC1O[C@@H](OC(=O)c2cc(O)c(O)c(O)c2)[C@@H](OC(=O)c2cc(O)c(O)c(O)c2)[C@@H](OC(=O)c2cc(O)c(O)c(O)c2)[C@@H]1OC(=O)c1cc(O)c(O)c(O)c1)c1cc(O)c(O)c(O)c1 (stereo not given in full), the Potency is reported as 10 µM [quencher] (active). With CC[C@]1(O)C(=O)OCc2c1cc1n(c2=O)Cc2cc3ccccc3nc2-1 the “activity change, negative = decrease” value was -12%.
